From PubChem BioAssay AID898 (University of Pittsburgh Molecular Library Screening Center, 2007)
Out of some 140,000 compounds screened, about 220 (0.16%) were called active. Many of the other results were omitted from the sample, so actives are more common in it than they were. A number with no mark means an inactive call. Cut-off read from the data, not from the text of the source: active = inhibition above about 50%; inactive = the rest.

What follows are compounds tested on YopH tyrosine phosphatase [Yersinia enterocolitica] (assay: inhibition of Yersinia YopH phosphatase – biochemical, fluorescence Ex485/Em525, primary screen (AID 898)). Settings: hits give high values, concentration not given here.

Q: Which inhibition does the source give for COC1=CCC2([N+](=O)[O-])CN(CC(=O)O)CC1([N+](=O)[O-])C2 (stereo not given) here?
A: -24.9%

Q: How did the inhibition turn out when CC1(c2cccc([N+](=O)[O-])c2)CC(C)(C)N(C(=O)c2ccccc2)c2ccccc21 (stereo not given) was run?
A: -13.3%

Q: With Brc1ccc(C2CC(c3ccccc3)=Nc3ccccc3N2)cc1 (stereo not given) as the compound, how does the inhibition read?
A: -11.5%

Q: Cc1ccc(S(=O)(=O)N2CCOCC2)cc1C(=O)NC(=S)N(Cc1ccccc1)C(C)C was tested. Which inhibition did it give?
A: -13.5%

Q: Which inhibition does the source give for C/C(=N\NC(=O)CSc1nc2ccccc2c(=O)n1-c1ccccc1C)c1cccs1 here?
A: -17%

Q: O=C(OCc1ccc(Br)cc1)c1cccc(-c2nnc(-c3ccccc3)o2)c1 was tested. Which inhibition did it give?
A: -11.6%

Q: For Cc1cc(C)c(C2C3=C(Nc4c2c(C)nn4-c2ccccn2)c2ccccc2C3=O)c(C)c1 (stereo not given), which inhibition is on record?
A: -0.15%

Q: With Cc1scc(C(=O)NNC(=S)NCC(C)C)c1C as the compound, how does the inhibition read?
A: -19.1%

Q: Which inhibition does the source give for COC(=O)NNC(=O)C1CCC(C)CC1 (stereo not given) here?
A: -19.5%

Q: For COc1ccc(CNC(=O)CCCn2nc(C)c([N+](=O)[O-])c2C)cc1, which inhibition is on record?
A: -22.1%

Q: How did the inhibition turn out when O=C(COc1nc2ccccc2nc1N1CCOCC1)NCC(F)(F)F was run?
A: -21.6%

Q: Which inhibition does the source give for CCNC(=S)N1CCC(c2nc3cc(C)c(C)cc3[nH]2)CC1 here?
A: -17.7%

Q: Which inhibition does the source give for COc1cccc2c1CCC(NC(C)=O)C2=O (stereo not given) here?
A: -4.91%

Q: Which inhibition does the source give for CC(C)Cc1nn2c(=O)cc(O)nc2s1 here?
A: -35.6%

Q: Which inhibition does the source give for CCOC(=O)CN1C(=O)N[C@@H](c2ccc(Br)cc2)C(C(C)=O)=C1C here?
A: -19.8%

Q: With CCCOc1ccc(NC(=O)C2OC3OC(C)(C)OC3C3OC(C)(C)OC23)cc1 (stereo not given) as the compound, how does the inhibition read?
A: -26.3%

Q: How did the inhibition turn out when CCn1c(C(C)NC(=O)c2ccc(C)cc2)n[nH]c1=S (stereo not given) was run?
A: -41.3%

Q: For Cc1ccc(/C=C/C(=O)Nc2cc(S(=O)(=O)N3CCCCCC3)ccc2OCC(F)(F)F)o1, which inhibition is on record?
A: 7.49%

Q: Which inhibition does the source give for Cc1ccccc1C(OCCN(C)C)C1CCCCC1 (stereo not given) here?
A: -18.4%

Q: How did the inhibition turn out when CCOC(=O)c1c(C)[nH]c2c1-c1ccccc1C(=O)C2=O was run?
A: 78.7% (active)

Q: C=CCNC(=S)NNC(=O)COc1c(Cl)cc(Cl)cc1Cl was tested. Which inhibition did it give?
A: -25.1%

Q: For CCCCc1cc2c(s1)CCCC/C2=N/O, which inhibition is on record?
A: -2.52%

Q: For CCCCN(C)c1ccc([N+](=O)[O-])cc1, which inhibition is on record?
A: -11%

Q: With Cc1ccc(C(C[N+](=O)[O-])c2c(C)cc3ccccn23)cc1 (stereo not given) as the compound, how does the inhibition read?
A: -23.1%

Q: CCCCC(CC(C)O)c1n[nH]c(=S)n1-c1ccccc1 (stereo not given) was tested. Which inhibition did it give?
A: -33.5%

Q: With O=C(NCCC1=CCCCC1)c1ccc(Cl)c([N+](=O)[O-])c1 as the compound, how does the inhibition read?
A: -21.9%

Q: For CCCN1CNC(=S)N(CCc2ccccc2)C1, which inhibition is on record?
A: -20.8%

Q: With Cc1ccc2c(CC(=O)NCc3cccs3)coc2c1 as the compound, how does the inhibition read?
A: -29.9%

Q: For O=[N+]([O-])c1ccc(N/N=C2/CCCCC2c2ccccn2)c([N+](=O)[O-])c1 (stereo not given), which inhibition is on record?
A: -15.4%

Q: Which inhibition does the source give for O=C(COC(=O)Cc1ccc(Br)cc1)Nc1c(F)c(F)c(F)c(F)c1F here?
A: -9.87%

Q: How did the inhibition turn out when CCCCOC(=O)c1ccc(NC(c2ccc(C)cc2)P(=O)(OC)OC)cc1 (stereo not given) was run?
A: -6.33%

Q: With CCc1ccc(C(=O)OCC(=O)Nc2cccc(S(=O)(=O)NC3=NCCCCC3)c2)cc1 as the compound, how does the inhibition read?
A: -20.5%

Q: With CCc1ccc(NC(=O)C(C)OC(=O)/C=C/c2cccc([N+](=O)[O-])c2)cc1 (stereo not given) as the compound, how does the inhibition read?
A: -14.1%

Q: With C=CCn1c(SCC(N)=O)nnc1-c1cc2c(s1)CCC(CC)C2 (stereo not given) as the compound, how does the inhibition read?
A: -11%

Q: COC(=O)C1=NNC2(c3ccc(C)cc3)C(=O)N(c3cccc(C)c3C)C(=O)C12 (stereo not given) was tested. Which inhibition did it give?
A: -28.4%

Q: How did the inhibition turn out when Cc1ccccc1Cn1nc(C)c(NC(=O)C(F)(F)F)c1C was run?
A: -28.6%

Q: CC1(c2ccccc2)CC(C)(C)N(C(=O)c2cc([N+](=O)[O-])cc([N+](=O)[O-])c2)c2ccccc21 (stereo not given) was tested. Which inhibition did it give?
A: -29.6%

Q: O=c1cc(-c2ccccc2)[nH]c2cc(F)ccc12 was tested. Which inhibition did it give?
A: -25.5%

Q: Which inhibition does the source give for CC(=O)c1c(O)cc2n(c1=O)-c1ccc(Cl)cc1C2(C)C here?
A: -21.9%

Q: With C/C(=N\NC(=O)c1ccc(CSc2nc(C)cc(C)n2)cc1)C1CCCCC1 as the compound, how does the inhibition read?
A: -27.2%

Q: Which inhibition does the source give for CCC(C)(C(=O)Nc1ccccc1C)N(C(=O)CNC(C)=O)c1ccc(C)cc1 (stereo not given) here?
A: -34.2%

Q: With CCOC(=O)/C=C/C(=O)OCC(=O)NC(c1ccccc1)c1ccccc1 as the compound, how does the inhibition read?
A: -29%

Q: For Cc1nc2ccccc2n1CC(=O)N/N=C/c1cccs1, which inhibition is on record?
A: -17.2%

Q: How did the inhibition turn out when COc1ccc2c(CC(=O)OCC(=O)Nc3ccccc3[N+](=O)[O-])coc2c1 was run?
A: -29.4%

Q: Cc1ccc(NC(=O)CN(C)Cc2ccc(F)cc2)c([N+](=O)[O-])c1 was tested. Which inhibition did it give?
A: -24.9%

Q: Which inhibition does the source give for COc1ccc(-n2c(C)cc(C(=O)CN3C(=O)NC4(CCc5ccccc54)C3=O)c2C)cc1 (stereo not given) here?
A: -19.6%

Q: Which inhibition does the source give for Cc1ccc(C(=O)COC(=O)CCCC(=O)NC2CCCCC2)cc1[N+](=O)[O-] here?
A: -26.3%

Q: Which inhibition does the source give for Cc1ccc(C(=O)N(CN2CCCC2=O)c2ccc(F)cc2)cc1 here?
A: -41.7%

Q: Cc1ccc(S(=O)(=O)N(CC(=O)Nc2cccc([N+](=O)[O-])c2)Cc2ccc(Cl)cc2)cc1 was tested. Which inhibition did it give?
A: -31.4%

Q: With Cc1ccc(NC(=O)CCC(=O)N/N=C/c2ccco2)c(C)c1 as the compound, how does the inhibition read?
A: -19.1%

Q: Which inhibition does the source give for C=CCOc1ccc(/C=N/NC(=O)C(C)Sc2ccccn2)cc1OCC (stereo not given) here?
A: -28.1%

Q: For CCCN1C(=O)C(Cc2nc3ccccc3c(=O)n2-c2ccccc2)c2cc(C)ccc21 (stereo not given), which inhibition is on record?
A: -10.9%

Q: For CCC(=O)Nc1c(C)n[nH]c1C, which inhibition is on record?
A: -26.6%

Q: For CC(C)(C)C(=O)N1CCC[C@@]1(CO)C(=O)O, which inhibition is on record?
A: -12.8%

Q: For Nc1nnc(SCC(=O)OCc2ccc(Cl)c(Cl)c2)s1, which inhibition is on record?
A: -17.1%

Q: With COc1ccc(OCC(=O)Nc2cc(C)c(Cl)cc2OC)c([N+](=O)[O-])c1 as the compound, how does the inhibition read?
A: -16.9%

Q: For COc1ccc2c(c1)CC[C@@H]1[C@@H]2CC[C@]2(C)C(=O)CC[C@@H]12, which inhibition is on record?
A: -40.8%

Q: With CC(C)(C)c1ccc(NC(=O)COC(=O)CCc2nc3ccccc3c(=O)[nH]2)cc1 as the compound, how does the inhibition read?
A: -15.2%

Q: With CCCNC(=O)OC[C@H]1O[C@H](CCO/N=C/[C@@H](NS(=O)(=O)c2ccc(C)cc2)[C@H](C)/C=C/CC(=O)OC)C=C[C@@H]1Oc1ccc(OC)cc1 as the compound, how does the inhibition read?
A: -21.3%

Q: How did the inhibition turn out when CC/C(=N\NC(=O)c1ccccc1Cl)c1ccc(Br)s1 was run?
A: -30%

Q: COc1ccc(OCCNS(=O)(=O)Cc2ccccc2)cc1 was tested. Which inhibition did it give?
A: -30.4%

Q: How did the inhibition turn out when Cc1ccc(N(C(=O)c2ccc(CN3CCOCC3)o2)C(C(=O)NCCC(C)C)c2cccs2)c(C)c1 (stereo not given) was run?
A: -6.18%

Q: For N#Cc1ccc(C(=O)Nc2nc(-c3cccs3)c(C(=O)C(F)(F)F)s2)cc1, which inhibition is on record?
A: -10.1%

Q: How did the inhibition turn out when O=S(=O)(ON(c1ccccc1)S(=O)(=O)c1ccccc1)c1ccccc1 was run?
A: -36.9%

Q: How did the inhibition turn out when CCOc1cccc2c1OC1(CCCCC1)N1N=C(c3cccnc3)CC21 (stereo not given) was run?
A: -19.2%

Q: With N#C/C(=C(/O)Cc1cccc2ccccc12)c1nc2ccccc2s1 as the compound, how does the inhibition read?
A: -11%

Q: COc1ccc(OC)c(C(=O)CSc2nnc(-c3cccs3)o2)c1 was tested. Which inhibition did it give?
A: -17.3%

Q: With Cc1cc([N+](=O)[O-])ccc1NC(=O)C1CCCO1 (stereo not given) as the compound, how does the inhibition read?
A: -25.6%

Q: With CCN1CCC2(CC1)N=C(c1ccc(F)cc1)C(=S)N2C(=O)c1ccc(C)cc1 as the compound, how does the inhibition read?
A: 77.9% (active)

Q: Cc1cc(SCC(=O)NCCN2C(=O)CSC2=O)nc2ccccc12 was tested. Which inhibition did it give?
A: -4.76%

Q: With COc1cc(/C=N/NC(=O)CCc2n[nH]c(=O)[nH]c2=O)ccc1O as the compound, how does the inhibition read?
A: -11.1%

Q: How did the inhibition turn out when Cc1ccc(S(=O)(=O)Nc2nc(C)cc(N/N=C/c3ccc(O)cc3)n2)cc1 was run?
A: -24.5%

Q: Cc1ccccc1/[N+]([O-])=C/c1ccncc1 was tested. Which inhibition did it give?
A: 77.8% (active)

Q: Which inhibition does the source give for COc1ccccc1-c1nnc(NC(=O)c2ccc3ncsc3c2)o1 here?
A: -9.55%

Q: How did the inhibition turn out when COCCNC(=O)c1ccccc1NS(=O)(=O)c1ccc(C)c([N+](=O)[O-])c1 was run?
A: -4.7%

Q: COC(=O)Cc1csc(/N=C/c2c(O)n(-c3cccc(C(F)(F)F)c3)c(=O)c3ccccc23)n1 was tested. Which inhibition did it give?
A: -22.8%

Q: With CC(=O)Nc1ccc(S(=O)(=O)N2CCN(c3ccc([N+](=O)[O-])c(NCCN4CCOCC4)c3)CC2)cc1 as the compound, how does the inhibition read?
A: -27.6%

Q: For CCN(CC)S(=O)(=O)c1ccc(C)c(NC(=O)COc2ccc(Br)cc2Cl)c1, which inhibition is on record?
A: -2.1%

Q: N#Cc1c(-c2ccc(F)cc2)cc(C2CC2)nc1SCC(=O)c1cccs1 was tested. Which inhibition did it give?
A: -21.7%

Q: For CCOC(=O)C1=C(c2ccc(OC)cc2)C(=O)c2ccccc2C1=O, which inhibition is on record?
A: 16.7%

Q: Which inhibition does the source give for CC(=O)NC1C(OCc2ccccc2)OC(COC(C)=O)C(OC(C)=O)C1OC(C)=O (stereo not given) here?
A: -23.9%

Q: How did the inhibition turn out when CN(C)CCNC(=O)Cc1ccc([N+](=O)[O-])cc1 was run?
A: -24.9%

Q: O=C1NC(c2ccc(-c3ccccc3[N+](=O)[O-])o2)C(C(=O)c2ccc(Cl)cc2)C(O)(C(F)(F)F)N1 (stereo not given) was tested. Which inhibition did it give?
A: -11.1%

Q: For Cc1ccc(NC(=O)Cn2cccc2C2=NC(c3ccccc3)CO2)c(C)c1 (stereo not given), which inhibition is on record?
A: -4.93%

Q: For Cc1cc(N2CCOCC2)nc(-c2ccc(Br)cc2)n1, which inhibition is on record?
A: 5.67%
